# A number with no mark means an inactive call. The source made the active and inactive calls. Calls come from the whole dose curve.
# Assay: qHTS assay to identify small molecule agonists of the sonic hedgehog signaling (Shh) pathway (AID 1259368); note: nearly all actives have a fitted effect of over 15% in size
# Conditions: NIH/3T3 Gli1-Luc reporter, luciferase, 24 h, stronger effect = higher value; series mostly up to 92.4 µM
# Summary of the method: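 NIH/3T3-derived 3T3Gli1-Luc cells with stably integrated Gli1-driven firefly luciferase, 2,000 cells/well, compounds added after 4 hr. Incubated 24 hr at 37C, 5% CO2; luminescence read after 30 min with luciferase reagent at room temperature.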
# % is set by controls: 0 for no effect and ±100 for the full control effect.
Structure (SMILES),outcome,activity change
CCCCCCCC/C=C\CCCCCCCC(=O)OC[C@@H](O)[C@H]1OC[C@H](O)[C@H]1O,inactive,–
COc1ccc(NS(=O)(=O)c2ccc(N)cc2)nn1,inactive,–
CC(C)CCO,inactive,–
O=C(O)CCNC(=O)c1ccccc1,inactive,–
C=C[Si](C)(C)O[Si](C)(C)C=C,inactive,–
COc1ccc(N=Nc2cc(C)c(N=Nc3ccc(S(=O)(=O)O)cc3)cc2OC)cc1,inactive,–
CCCCCCCC[Si](OCC)(OCC)OCC,inactive,–
CNC(=O)C(c1ccccc1)c1ccccc1,inactive,–
CCNC(=O)/C=C/c1cccc(Br)c1,inactive,–
C[C@H](CCC(=O)NCC(=O)O)[C@H]1CC[C@H]2[C@@H]3[C@H](O)C[C@@H]4C[C@H](O)CC[C@]4(C)[C@H]3C[C@H](O)[C@]12C,inactive,–
NC(Cc1c[nH]c2ccccc12)C(=O)O (stereo not given),inactive,–
O=S(=O)(O)SSS(=O)(=O)O,inactive,–
COC(=O)CCC(=O)O,inactive,–
CC(C)COC(=O)COc1ccc(Cl)cc1Cl,inactive,–
C=C(C)[C@@H]1CC[C@@H](C)C[C@@H]1O,inactive,–
Nc1ccc(S(=O)(=O)Nc2ccccn2)cc1,inactive,–
C=CCOC(=O)c1ccc(C(=O)OCC=C)c(C(=O)OCC=C)c1,inactive,–
O=C(O)Cc1cccc(-c2cc(CCCCCCc3ccc(O[C@H]4O[C@H](CO)[C@@H](O)[C@H](O)[C@@H]4O)c(-c4cccc(CC(=O)O)c4)c3)ccc2O[C@H]2O[C@H](CO)[C@@H](O)[C@H](O)[C@@H]2O)c1,–,-0.0491% [at 0.349 µM]
O=S(=O)(O)c1cc(O)ccc1O,inactive,–
CCCCC(C)C(=O)O (stereo not given),inactive,–
NS(=O)(=O)c1cc2c(cc1Cl)NC(CC1CCCC1)NS2(=O)=O (stereo not given),inactive,–
CCCCCCCCCCCCCCCCCCN(C)C,inactive,–
CC(=O)OCC(=O)[C@@]1(O)[C@H](OC(C)=O)C[C@H]2[C@@H]3CCC4=CC(=O)C=C[C@]4(C)[C@@]3(F)[C@@H](O)C[C@@]21C,inactive,–
CCOC(=O)CCc1ccccc1,inactive,–
FC(F)(F)c1ccc(Cl)cc1Cl,inactive,–
CC(C)(C)c1ccc(C=O)cc1,inactive,–
O=C(O)c1ccccc1C(=O)OCc1ccccc1,inactive,–
COc1cc([N+](=O)[O-])ccc1N,inactive,–
C[C@@H]1C[C@H]2[C@@H]3C[C@H](F)C4=CC(=O)C=C[C@]4(C)[C@@]3(F)[C@@H](O)C[C@]2(C)[C@@]1(O)C(=O)CO,inactive,–
O=S1(=O)CCCC1,inactive,–
